Results as given in PubChem BioAssay AID1159580 (chemical genetic matrix, 2015).
Where “and” joins values, the source holds several entries; their conditions need not be identical. Equal entries are not always repeated. The whole screen tested about 5,500 compounds, of which about 2,000 (36%) were called active. About 18% were inconclusive and are not listed. No stated cut-off is given here; in the data, active means normalized growth mostly below about 0.91 (no sharp cut-off); inconclusive means no clear call, values can overlap the other calls; inactive means mostly above about 0.92. The list shows a part of the results. Where a SMILES comes first, the peptide text is derived from it. The star is where a group is joined. For = O=C*

Test: chemical genetic growth profiling, strain panel (AID 1159580);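 further: tested at 20 µM; growth read once vehicle control cultures reached saturation at 30 °C; 1 = growth at the plate median or of vehicle wells; lower values mean less growth of the strain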
Details: growth OD

Measured: normalized growth

CSCCC(NC=O)C(=O)NC(Cc1ccccc1)C(=O)O (stereo not drawn) (For-Met-Phe-OH; configuration not given here)
inactive: S. cerevisiae deletion strains, locus YAL013W, strain DEP1, active compounds read low 1.02 | S. cerevisiae deletion strains, locus YBR021W, strain FUR4, active compounds read low 1.04 | S. cerevisiae deletion strains, locus YBR229C, strain ROT2, active compounds read low 1.01 | S. cerevisiae deletion strains, locus YCL029C, strain bik1, active compounds read low 1.03 | S. cerevisiae deletion strains, locus YDL035C, strain GPR1, active compounds read low 1.03 | S. cerevisiae deletion strains, locus YDL074C, strain BRE1, active compounds read low 1.02 | S. cerevisiae deletion strains, locus YDL101C, strain DUN1, active compounds read low 1.01 | S. cerevisiae deletion strains, locus YDL134C, strain PPH21, active compounds read low 1.03 | S. cerevisiae deletion strains, locus YDL185W, strain tfp1, active compounds read low 1.02 | S. cerevisiae deletion strains, locus YDL192W, strain arf1, active compounds read low 1.02 | S. cerevisiae deletion strains, locus YDR101C, strain arx1, active compounds read low 0.998 | S. cerevisiae deletion strains, locus YDR150W, strain NUM1, active compounds read low 1.01 | S. cerevisiae deletion strains, locus YDR162C, strain NBP2, active compounds read low 1.01 | S. cerevisiae deletion strains, locus YDR318W, strain mcm21, active compounds read low 1.02 | S. cerevisiae deletion strains, locus YDR388W, active compounds read low 1.02 | S. cerevisiae deletion strains, locus YDR502C, strain sam2, active compounds read low 1.01 | S. cerevisiae deletion strains, locus YEL061C, strain CIN8, active compounds read low 1.01 | S. cerevisiae deletion strains, locus YER110C, active compounds read low 1.02 | S. cerevisiae deletion strains, locus YER155C, strain BEM2, active compounds read low 1 | S. cerevisiae deletion strains, locus YER167W, strain BCK2, active compounds read low 1 | S. cerevisiae deletion strains, locus YGL078C, strain dbp3, active compounds read low 1.01 | S. cerevisiae deletion strains, locus YGL086W, strain mad1, active compounds read low 1 | S. cerevisiae deletion strains, locus YGL248W, strain PDE1, active compounds read low 1 | S. cerevisiae deletion strains, locus YGR135W, strain pre9, active compounds read low 1.02 | S. cerevisiae deletion strains, locus YGR229C, strain SMI1, active compounds read low 1.02 | S. cerevisiae deletion strains, locus YGR252W, strain gcn5, active compounds read low 1.03 | S. cerevisiae deletion strains, locus YHR030C, strain SLT2, active compounds read low 1.01 and 1.07 | S. cerevisiae deletion strains, locus YHR079C, strain IRE1 (second series), active compounds read low 1.02 | S. cerevisiae deletion strains, locus YHR079C, strain IRE1, active compounds read low 1.04 | S. cerevisiae deletion strains, locus YHR094C, strain hxt1, active compounds read low 1.02 | S. cerevisiae deletion strains, locus YHR129C, strain ARP1, active compounds read low 1 | S. cerevisiae deletion strains, locus YHR200W, strain rpn10, active compounds read low 1.03 | S. cerevisiae deletion strains, locus YIL066C, strain RNR3, active compounds read low 1.01 | S. cerevisiae deletion strains, locus YIL073C, strain SPO22, active compounds read low 1.08 | S. cerevisiae deletion strains, locus YIL125W, strain kgd1, active compounds read low 1.01 | S. cerevisiae deletion strains, locus YIR030C, strain dcg1, active compounds read low 1.01 | S. cerevisiae deletion strains, locus YJL095W, strain BCK1, active compounds read low 1 and 1.06 | S. cerevisiae deletion strains, locus YJL134W, strain LCB3, active compounds read low 1 | S. cerevisiae deletion strains, locus YJL168C, strain set2, active compounds read low 1.01 | S. cerevisiae deletion strains, locus YJL187C, strain SWE1 (second series), active compounds read low 1.01 | S. cerevisiae deletion strains, locus YJR043C, strain POL32, active compounds read low 1.01 | S. cerevisiae deletion strains, locus YJR066W, strain TOR1, active compounds read low 1.01 | S. cerevisiae deletion strains, locus YKL009W, strain mrt4, active compounds read low 1.02 | S. cerevisiae deletion strains, locus YKL068W, active compounds read low 1.01 | S. cerevisiae deletion strains, locus YKL085W, strain MDH1 (second series), active compounds read low 1.01 | S. cerevisiae deletion strains, locus YKL085W, strain MDH1, active compounds read low 1.01 | S. cerevisiae deletion strains, locus YKL190W, strain CNB1, active compounds read low 1.01 | S. cerevisiae deletion strains, locus YKR001C, strain vps1, active compounds read low 1.02 | S. cerevisiae deletion strains, locus YLR039C, strain RIC1, active compounds read low 1.06 | S. cerevisiae deletion strains, locus YLR058C, strain SHM2, active compounds read low 1.01 | S. cerevisiae deletion strains, locus YLR102C, strain apc9, active compounds read low 1.02 | S. cerevisiae deletion strains, locus YLR113W, strain HOG1, active compounds read low 0.978 | S. cerevisiae deletion strains, locus YLR262C, strain YPT6, active compounds read low 1.04 | S. cerevisiae deletion strains, locus YLR268W, strain sec22, active compounds read low 1.02 | S. cerevisiae deletion strains, locus YLR330W, strain CHS5, active compounds read low 1.01 | S. cerevisiae deletion strains, locus YLR342W, strain FKS1 (second series), active compounds read low 1.03 | S. cerevisiae deletion strains, locus YLR371W, strain rom2, active compounds read low 1.02 | S. cerevisiae deletion strains, locus YLR418C, strain cdc73, active compounds read low 1.06 | S. cerevisiae deletion strains, locus YML016C, strain PPZ1, active compounds read low 0.999 | S. cerevisiae deletion strains, locus YML032C, strain rad52, active compounds read low 1.02 | S. cerevisiae deletion strains, locus YML124C, strain tub3, active compounds read low 1.01 | S. cerevisiae deletion strains, locus YMR078C, strain ctf18, active compounds read low 1.01 | S. cerevisiae deletion strains, locus YMR223W, strain ubp8, active compounds read low 1.02 | S. cerevisiae deletion strains, locus YMR263W, strain SAP30, active compounds read low 1.01 | S. cerevisiae deletion strains, locus YMR307W, strain GAS1, active compounds read low 1.04 | S. cerevisiae deletion strains, locus YNL067W, strain RPL9B, active compounds read low 1.02 | S. cerevisiae deletion strains, locus YNL128W, strain TEP1, active compounds read low 1.04 | S. cerevisiae deletion strains, locus YNL183C, strain NPR1, active compounds read low 0.989 | S. cerevisiae deletion strains, locus YNL233W, strain BNI4, active compounds read low 1 | S. cerevisiae deletion strains, locus YNL250W, strain rad50, active compounds read low 1.01 | S. cerevisiae deletion strains, locus YNL271C, strain bni1, active compounds read low 1.02 | S. cerevisiae deletion strains, locus YNL298W, strain CLA4, active compounds read low 1.03 | S. cerevisiae deletion strains, locus YNL307C, strain MCK1, active compounds read low 1.03 | S. cerevisiae deletion strains, locus YNL322C, strain KRE1, active compounds read low 1.01 | S. cerevisiae deletion strains, locus YNR052C, strain pop2, active compounds read low 1.02 | S. cerevisiae deletion strains, locus YOL006C, strain TOP1, active compounds read low 0.99 | S. cerevisiae deletion strains, locus YOL012C, strain htz1 0.63 | S. cerevisiae deletion strains, locus YOL147C, strain pex11, active compounds read low 1.03 | S. cerevisiae deletion strains, locus YOR061W, strain CKA2, active compounds read low 1 | S. cerevisiae deletion strains, locus YOR069W, strain VPS5, active compounds read low 1.01 | S. cerevisiae deletion strains, locus YOR136W, strain idh2, active compounds read low 1.02 | S. cerevisiae deletion strains, locus YOR144C, strain elg1, active compounds read low 1.01 | S. cerevisiae deletion strains, locus YOR184W, strain ser1, active compounds read low 1.02 | S. cerevisiae deletion strains, locus YOR231W, strain MKK1, active compounds read low 1.02 | S. cerevisiae deletion strains, locus YOR316C, strain cot1, active compounds read low 1.03 | S. cerevisiae deletion strains, locus YPL055C, strain LGE1, active compounds read low 0.997 | S. cerevisiae deletion strains, locus YPL241C, strain CIN2, active compounds read low 1 | S. cerevisiae deletion strains, locus YPL256C, strain CLN2, active compounds read low 1.07 | S. cerevisiae deletion strains, locus YPR119W, strain clb2, active compounds read low 1.01 | S. cerevisiae deletion strains, locus YPR141C, strain kar3, active compounds read low 1.01 | S. cerevisiae deletion strains, locus YPR163C, strain tif3, active compounds read low 1.01 | S. cerevisiae deletion strains, locus YPR167C, strain met16, active compounds read low 1.03 | S. cerevisiae deletion strains, strain wtn01, active compounds read low 1.04 | S. cerevisiae strains, strain wild type, active compounds read low 1.01
